PubChem BioAssay AID1159580 (chemical genetic matrix, 2015)
“And” between values parts separate entries of the source, which are not always exact repeats. Equal values may be shown once. Out of some 5,500 compounds screened, about 2,000 (36%) were called active. About 18% were inconclusive and are not listed. Some of the results follow. Unmarked numbers belong to inactive results. No stated cut-off is given here; in the data, active means normalized growth mostly below about 0.91 (no sharp cut-off); inconclusive means no clear call, values can overlap the other calls; inactive means mostly above about 0.92.

Experiment: chemical genetic growth profiling, strain panel (AID 1159580);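 further: tested at 20 µM; growth read once vehicle control cultures reached saturation at 30 °C; 1 = growth at the plate median or of vehicle wells; lower values mean less growth of the strain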
Conditions: S. cerevisiae deletion strains, growth OD

COc1ccc2c(c1)OCC(Cc1ccc(OC)c(OC)c1)C2=O (stereo unspecified)
normalized growth (locus YAL013W, strain DEP1, active compounds read low): 0.979
normalized growth (locus YAL021C, strain ccr4, active compounds read low): 0.982
normalized growth (locus YAL026C, strain drs2, active compounds read low): 0.928
normalized growth (locus YAL030W, strain snc1, active compounds read low): 0.972
normalized growth (locus YBL061C, strain skt5, active compounds read low): 0.959
normalized growth (locus YBR009C, strain hhf1, active compounds read low): 0.941
normalized growth (locus YBR021W, strain FUR4, active compounds read low): 0.905
normalized growth (locus YBR023C, strain chs3, active compounds read low): 0.958
normalized growth (locus YBR171W, strain sec66, active compounds read low): 0.96
normalized growth (locus YBR229C, strain ROT2, active compounds read low): 0.993
normalized growth (locus YBR231C, strain swc5, active compounds read low): 0.924
normalized growth (locus YBR279W, strain paf1, active compounds read low): 0.973
normalized growth (locus YCL011C, strain gbp2, active compounds read low): 0.96
normalized growth (locus YCL016C, strain dcc1, active compounds read low): 0.969
normalized growth (locus YCL029C, strain bik1, active compounds read low): 0.988
normalized growth (locus YCL061C, strain MRC1, active compounds read low): 0.923
normalized growth (locus YCL069W, strain vba3, active compounds read low): 0.967
normalized growth (locus YCR088W, strain abp1, active compounds read low): 0.987
normalized growth (locus YDL005C, strain med2, active compounds read low): 0.987
normalized growth (locus YDL035C, strain GPR1, active compounds read low): 0.954
normalized growth (locus YDL040C, strain nat1, active compounds read low): 0.982
normalized growth (locus YDL074C, strain BRE1, active compounds read low): 0.928
normalized growth (locus YDL101C, strain DUN1, active compounds read low): 0.982
normalized growth (locus YDL185W, strain tfp1, active compounds read low): 0.999
normalized growth (locus YDL192W, strain arf1, active compounds read low): 0.986
normalized growth (locus YDR001C, strain nth1, active compounds read low): 0.973
normalized growth (locus YDR069C, strain doa4, active compounds read low): 0.964
normalized growth (locus YDR101C, strain arx1, active compounds read low): 0.974
normalized growth (locus YDR137W, strain rgp1, active compounds read low): 0.933
normalized growth (locus YDR159W, strain sac3, active compounds read low): 0.873
normalized growth (locus YDR162C, strain NBP2, active compounds read low): 0.89
normalized growth (locus YDR195W, strain ref2): 1.06
normalized growth (locus YDR297W, strain sur2, active compounds read low): 0.949
normalized growth (locus YDR318W, strain mcm21, active compounds read low): 0.978
normalized growth (locus YDR334W, strain swr1, active compounds read low): 0.98
normalized growth (locus YDR335W, strain msn5, active compounds read low): 0.986
normalized growth (locus YDR388W, active compounds read low): 1.01
normalized growth (locus YDR392W, strain spt3, active compounds read low): 0.544 (active)
normalized growth (locus YDR502C, strain sam2, active compounds read low): 0.973
normalized growth (locus YEL003W, strain gim4, active compounds read low): 0.947
normalized growth (locus YEL037C, strain rad23, active compounds read low): 0.986
normalized growth (locus YEL061C, strain CIN8 (second series), active compounds read low): 0.985
normalized growth (locus YEL061C, strain CIN8, active compounds read low): 0.987
normalized growth (locus YER015W, strain faa2, active compounds read low): 0.968
normalized growth (locus YER016W, strain bim1, active compounds read low): 0.976
normalized growth (locus YER110C, active compounds read low): 0.988
normalized growth (locus YER111C, strain swi4, active compounds read low): 0.982
normalized growth (locus YER155C, strain BEM2 (second series), active compounds read low): 0.802 (active)
normalized growth (locus YER155C, strain BEM2, active compounds read low): 0.999
normalized growth (locus YER167W, strain BCK2, active compounds read low): 0.997
normalized growth (locus YFR010W, strain ubp6, active compounds read low): 0.97
normalized growth (locus YGL078C, strain dbp3, active compounds read low): 0.998
normalized growth (locus YGL086W, strain mad1, active compounds read low): 0.965
normalized growth (locus YGL167C, strain pmr1, active compounds read low): 0.964
normalized growth (locus YGL173C, strain kem1, active compounds read low): 0.963
normalized growth (locus YGL227W, strain vid30, active compounds read low): 0.974
normalized growth (locus YGL240W, strain doc1, active compounds read low): 0.898
normalized growth (locus YGL248W, strain PDE1, active compounds read low): 0.954
normalized growth (locus YGL253W, strain hxk2, active compounds read low): 0.879 (active)
normalized growth (locus YGR078C, strain PAC10, active compounds read low): 0.905
normalized growth (locus YGR135W, strain pre9, active compounds read low): 0.993
normalized growth (locus YGR252W, strain gcn5, active compounds read low): 0.834
normalized growth (locus YHR013C, strain ard1, active compounds read low): 0.907
normalized growth (locus YHR027C, strain rpn1, active compounds read low): 0.967
normalized growth (locus YHR030C, strain SLT2, active compounds read low): 0.989 and 0.988
normalized growth (locus YHR079C, strain IRE1 (second series), active compounds read low): 1
normalized growth (locus YHR079C, strain IRE1, active compounds read low): 1.01
normalized growth (locus YHR094C, strain hxt1, active compounds read low): 1.01
normalized growth (locus YHR129C, strain ARP1, active compounds read low): 0.976
normalized growth (locus YHR142W, strain chs7, active compounds read low): 0.897
normalized growth (locus YHR200W, strain rpn10, active compounds read low): 0.992
normalized growth (locus YIL066C, strain RNR3, active compounds read low): 0.915
normalized growth (locus YIL073C, strain SPO22, active compounds read low): 0.925
normalized growth (locus YIL125W, strain kgd1, active compounds read low): 0.991
normalized growth (locus YIR030C, strain dcg1, active compounds read low): 0.99
normalized growth (locus YJL092W, strain hpr5, active compounds read low): 0.981
normalized growth (locus YJL095W, strain BCK1 (second series), active compounds read low): 0.979
normalized growth (locus YJL095W, strain BCK1, active compounds read low): 0.887 and 1.01
normalized growth (locus YJL115W, strain asf1, active compounds read low): 0.974
normalized growth (locus YJL129C, strain trk1, active compounds read low): 0.892
normalized growth (locus YJL134W, strain LCB3, active compounds read low): 0.994
normalized growth (locus YJL154C, strain vps35, active compounds read low): 0.98
normalized growth (locus YJL164C, strain tpk1, active compounds read low): 0.96
normalized growth (locus YJL166W, strain qcr8, active compounds read low): 0.909
normalized growth (locus YJL168C, strain set2, active compounds read low): 0.994
normalized growth (locus YJL187C, strain SWE1 (second series), active compounds read low): 0.965
normalized growth (locus YJR043C, strain POL32, active compounds read low): 0.97
normalized growth (locus YJR066W, strain TOR1, active compounds read low): 0.955
normalized growth (locus YJR075W, strain HOC1, active compounds read low): 0.972
normalized growth (locus YKL009W, strain mrt4, active compounds read low): 0.984
normalized growth (locus YKL068W, active compounds read low): 0.982
normalized growth (locus YKL085W, strain MDH1 (second series), active compounds read low): 0.995
normalized growth (locus YKL085W, strain MDH1, active compounds read low): 0.995
normalized growth (locus YKL160W, strain elf1, active compounds read low): 0.955
normalized growth (locus YKR001C, strain vps1, active compounds read low): 0.998
normalized growth (locus YKR026C, strain gcn3, active compounds read low): 0.976
normalized growth (locus YKR091W, strain srl3, active compounds read low): 0.991
normalized growth (locus YLL001W, strain dnm1, active compounds read low): 0.897 (active)
normalized growth (locus YLL026W, active compounds read low): 0.963
normalized growth (locus YLL041C, strain sdh2, active compounds read low): 0.983
normalized growth (locus YLR027C, strain aat2, active compounds read low): 0.922 (active)
normalized growth (locus YLR039C, strain RIC1, active compounds read low): 0.958
normalized growth (locus YLR058C, strain SHM2, active compounds read low): 0.98
normalized growth (locus YLR102C, strain apc9, active compounds read low): 0.998
normalized growth (locus YLR113W, strain HOG1, active compounds read low): 0.931
normalized growth (locus YLR221C, strain rsa3, active compounds read low): 0.922
normalized growth (locus YLR258W, strain gsy2, active compounds read low): 0.968
normalized growth (locus YLR262C, strain YPT6 (second series), active compounds read low): 0.88
normalized growth (locus YLR262C, strain YPT6, active compounds read low): 0.869
normalized growth (locus YLR268W, strain sec22, active compounds read low): 0.963
normalized growth (locus YLR320W, strain mms22, active compounds read low): 0.879
normalized growth (locus YLR330W, strain CHS5, active compounds read low): 0.961
normalized growth (locus YLR342W, strain FKS1 (second series), active compounds read low): 0.921
normalized growth (locus YLR342W, strain FKS1, active compounds read low): 0.951
normalized growth (locus YLR357W, strain rsc2, active compounds read low): 0.945
normalized growth (locus YLR370C, strain arc18, active compounds read low): 0.972
normalized growth (locus YLR371W, strain rom2, active compounds read low): 0.985
normalized growth (locus YLR384C, strain iki3, active compounds read low): 0.976
normalized growth (locus YLR418C, strain cdc73, active compounds read low): 0.842
normalized growth (locus YML016C, strain PPZ1, active compounds read low): 0.995
normalized growth (locus YML032C, strain rad52, active compounds read low): 0.984
normalized growth (locus YML120C, strain ndi1, active compounds read low): 0.965
normalized growth (locus YML124C, strain tub3, active compounds read low): 0.986
normalized growth (locus YMR058W, strain fet3, active compounds read low): 0.938
normalized growth (locus YMR078C, strain ctf18, active compounds read low): 1
normalized growth (locus YMR125W, strain sto1, active compounds read low): 0.994
normalized growth (locus YMR129W, active compounds read low): 0.981
normalized growth (locus YMR205C, strain PFK2, active compounds read low): 0.896
normalized growth (locus YMR223W, strain ubp8, active compounds read low): 1
normalized growth (locus YMR231W, strain pep5, active compounds read low): 0.993
normalized growth (locus YMR307W, strain GAS1, active compounds read low): 0.83
normalized growth (locus YNL067W, strain RPL9B, active compounds read low): 0.968
normalized growth (locus YNL071W, strain lat1, active compounds read low): 0.82 (active)
normalized growth (locus YNL128W, strain TEP1, active compounds read low): 0.991
normalized growth (locus YNL183C, strain NPR1, active compounds read low): 0.961
normalized growth (locus YNL209W, strain ssb2, active compounds read low): 0.987
normalized growth (locus YNL233W, strain BNI4, active compounds read low): 0.919
normalized growth (locus YNL248C, strain rpa49, active compounds read low): 0.928
normalized growth (locus YNL250W, strain rad50, active compounds read low): 0.998
normalized growth (locus YNL271C, strain bni1, active compounds read low): 0.989
normalized growth (locus YNL298W, strain CLA4, active compounds read low): 0.98
normalized growth (locus YNL307C, strain MCK1, active compounds read low): 0.894 (active)
normalized growth (locus YNL322C, strain KRE1 (second series), active compounds read low): 0.982
normalized growth (locus YNL322C, strain KRE1, active compounds read low): 0.985
normalized growth (locus YNR049C, strain mso1, active compounds read low): 0.985
normalized growth (locus YNR052C, strain pop2, active compounds read low): 0.989
normalized growth (locus YOL006C, strain TOP1, active compounds read low): 0.784
normalized growth (locus YOL012C, strain htz1): 0.731
normalized growth (locus YOL147C, strain pex11, active compounds read low): 0.98
normalized growth (locus YOR001W, strain rrp6, active compounds read low): 0.923
normalized growth (locus YOR061W, strain CKA2, active compounds read low): 0.984
normalized growth (locus YOR069W, strain VPS5, active compounds read low): 0.993
normalized growth (locus YOR070C, strain gyp1, active compounds read low): 0.937
normalized growth (locus YOR080W, strain dia2, active compounds read low): 0.967
normalized growth (locus YOR083W, strain WHI5, active compounds read low): 0.936
normalized growth (locus YOR106W, strain vam3, active compounds read low): 0.978
normalized growth (locus YOR136W, strain idh2, active compounds read low): 0.99
normalized growth (locus YOR144C, strain elg1, active compounds read low): 0.978
normalized growth (locus YOR184W, strain ser1, active compounds read low): 0.884
normalized growth (locus YOR231W, strain MKK1, active compounds read low): 1.02
normalized growth (locus YOR265W, strain rbl2, active compounds read low): 1
normalized growth (locus YOR270C, strain vph1, active compounds read low): 0.821
normalized growth (locus YOR290C, strain snf2, active compounds read low): 0.935
normalized growth (locus YOR316C, strain cot1, active compounds read low): 1
normalized growth (locus YPL051W, strain arl3, active compounds read low): 0.922
normalized growth (locus YPL055C, strain LGE1, active compounds read low): 0.896
normalized growth (locus YPL078C, strain atp4, active compounds read low): 0.939
normalized growth (locus YPL106C, strain sse1, active compounds read low): 0.94
normalized growth (locus YPL240C, strain hsp82, active compounds read low): 0.993
normalized growth (locus YPL241C, strain CIN2, active compounds read low): 0.99
normalized growth (locus YPL256C, strain CLN2, active compounds read low): 1.02
normalized growth (locus YPR119W, strain clb2, active compounds read low): 0.98
normalized growth (locus YPR141C, strain kar3, active compounds read low): 0.992
normalized growth (locus YPR163C, strain tif3, active compounds read low): 0.969
normalized growth (locus YPR167C, strain met16, active compounds read low): 0.965
normalized growth (strain wtn01, active compounds read low): 0.971
